About 2,300 (0.79%) of roughly 290,000 compounds were called active. Cut-off read from the data, not from the text of the source: active = inhibition above about 22%; inactive = the rest. For the sample, actives were picked, then their nearest neighbours and some compounds at random.
Assay: cytotoxicity in IEC-6 intestinal epithelial cells, primary screen, cytotoxicity control for KLF5 inhibitor project, cell-based, luminescence (AID 1825);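 note: 0% = plate median of test compound wells and 100% = cytotoxic reference compound wells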
Conditions: IEC-6 cytotoxicity, luminescence viability; at 5 µM; active compounds read high

| Compound | inhibition |
| --- | --- |
| Cc1ccc(NC(=O)C(C)c2cccc(C(=O)c3ccccc3)c2)cc1 (configuration not stated) | 3.2% (inactive) |
| CC(C)(C)NS(=O)(=O)c1ccc(NC(=O)C2CCCO2)cc1 (configuration not stated) | -5% (inactive) |
| COc1ccc(CS(=O)/C(Cl)=C(/Cl)C(=O)Nc2ccc(OC)nc2)cc1 (configuration not stated) | 102% (active) |
| Fc1cccc(CSc2nnc3ccc(-c4ccncc4)nn23)c1 | -4% (inactive) |
| Cc1cccc(NC(=O)c2sc(-c3ccccc3)nc2-c2ccc([N+](=O)[O-])cc2)c1 | -10% (inactive) |
| Cc1cccc(NC(=O)c2ccc([N+](=O)[O-])o2)c1 | 66.2% (active) |
| O=C(O)c1cc([N+](=O)[O-])c(Nc2cccc3ccccc23)c([N+](=O)[O-])c1 | 4.7% (inactive) |
| COc1ccc(Nc2cc(Cl)ccc2C(=O)O)cn1 | -1.3% (inactive) |
| COc1ccccc1Oc1ccc(N2CC(C(=O)OCC(=O)c3ccc(F)cc3)CC2=O)cc1 (configuration not stated) | -7.2% (inactive) |
| C=C(C)Cn1c(C)cc(C)c(S(=O)(=O)c2ccccc2C)c1=O | -2.1% (inactive) |
| CCc1c(C)nc2c(-c3ccccc3)c(C)nn2c1Nc1ccc(NC(C)=O)cc1 | -10.5% (inactive) |
| COc1ccccc1C1C2=C(COC2=O)Nc2cc3c(cc21)OCO3 (configuration not stated) | 92.2% (active) |
| COC(=O)NC1(C(F)(F)F)NC(=O)N(C2CCCCC2)C1=O (configuration not stated) | 1.9% (inactive) |
| O=C(c1ccc(OC2CCN(Cc3ccccn3)CC2)cc1)N1CCCCCC1 | -0.7% (inactive) |
| O=C(CSc1nnc(CNC(=O)c2ccc(F)cc2)o1)Nc1ccc2c(c1)OCO2 | 8.3% (inactive) |
| CC(=O)NC(Cc1c[nH]c2ccccc12)C(=O)NCCc1ccccc1 (configuration not stated) | -0.3% (inactive) |
| O=[N+]([O-])c1ccccc1S(=O)(=O)Nc1cccc2cccnc12 | 55.6% (active) |
| CCc1ccccc1NC(=S)Nc1cc(OC)c(NC(=O)C(C)C)cc1OC | -1.1% (inactive) |
| Cc1cnc(NC(=O)c2ccccn2)s1 | 8.9% (inactive) |
| CCc1nn(CCCC(=O)Nc2ccc(C)cc2C)c(=O)c2cc3occc3n12 | -4.9% (inactive) |
| COc1ccccc1NC(=O)C1=C(C)NC(=O)NC1c1ccc(C)s1 (configuration not stated) | -4.5% (inactive) |
| COc1ccc(CCNC(=O)c2c(C)nn(-c3ccccc3)c2Cl)cc1 | -1.7% (inactive) |
| Cc1ccc(-c2cc(=O)c3ccc(F)cc3[nH]2)cc1 | -6.3% (inactive) |
| Cc1onc(NC(=O)c2ccc([N+](=O)[O-])o2)c1Br | 46.1% (active) |
| O=C(NC1(C(F)(F)F)NC(=O)N(C2CCCCC2)C1=O)c1ccco1 (configuration not stated) | 3.5% (inactive) |
| Cc1ccc(S(=O)(=O)C2(S(=O)(=O)c3ccc(C)cc3)CCCC2)cc1 | 45.6% (active) |

| Compound | inhibition |
| --- | --- |
| CCOC(=O)/C=C/C(=O)OCC(=O)NC(c1ccccc1)c1ccccc1 | 50.9% (active) |
| CC1CCCN(S(=O)(=O)c2ccc(C(=O)Nc3nnc(-c4ccncc4)o3)cc2)C1 (configuration not stated) | -1% (inactive) |
| CC(C)c1cc(C(=O)N/N=C/c2ccoc2)c(O)c(C(C)C)c1 | -1.3% (inactive) |
| CN(C)CCNC(=O)c1[nH]nc2c1CCc1ccccc1-2 | -3.9% (inactive) |
| Cc1cccc(N2C(=O)N3[C@H](c4ccc(F)cc4)[C@@H]4C(=O)N(C5CCCCC5)C(=O)[C@@H]4[C@]3(Cc3ccccc3)C2=O)c1 | -6% (inactive) |
| Cc1cc(C(=O)N/N=C\C(Br)=C\c2ccccc2)c(C)o1 | 11.7% (inactive) |
| COc1ccc2oc(=O)cc(-c3cc4ccccc4o3)c2c1 | 2.8% (inactive) |
| Cc1ccc(Cl)cc1NC(=O)C1CCCN(c2cnccn2)C1 (configuration not stated) | -2.8% (inactive) |
| CCc1cccc(NC(=O)C2CCCN(S(=O)(=O)c3ccc4[nH]c(=O)ccc4c3)C2)c1 (configuration not stated) | -2.8% (inactive) |
| Cc1cc(N/N=C\c2ccc(Br)cc2)nc(-n2nc(C)cc2C)n1 | -0.5% (inactive) |
| C=CCC1(CC=C)CCCN1C(=O)c1cc(COc2ccc(-n3cncn3)cc2)on1 | 22.6% (active) |
| CCN(CC(=O)NCCCN1CCOCC1)S(=O)(=O)c1cc(Cl)ccc1Cl | 0.6% (inactive) |
| Cc1cccc(NC(=O)c2ccc(S(=O)(=O)N(C)CC3CCCO3)cc2)c1C (configuration not stated) | -2.6% (inactive) |
| Cn1c(=O)c2c(nc(NCCc3ccccc3)n2Cc2ccccc2)n(C)c1=O | -1.8% (inactive) |
| CCn1cc(/C=C(\NC(=O)c2cc(OC)c(OC)c(OC)c2)C(=O)N2CCN(C)CC2)c2ccccc21 | 6.9% (inactive) |
| COc1ccc(C(=O)Nc2ccc(N3CCC(C)CC3)cc2)cc1Br | -5.3% (inactive) |
| CC1(C)CC(N2CCN(C(c3ccccc3)c3ccccc3)CC2)=CC(=[N+]2CCCCC2)C1 | 30.6% (active) |
| CCOC(=O)N1CCN(CCC(=O)Nc2ccccc2)CC1 | -5.3% (inactive) |
| CCc1ccc2[nH]c(=O)c(Cc3ccccc3)c(O)c2c1 | -0.4% (inactive) |
| Cc1ccccc1N1CC(C(=O)Nc2nnc(SCCC3OCCO3)s2)CC1=O (configuration not stated) | -3.4% (inactive) |
| CCSc1ncc(Cl)c(C(=O)Nc2cc(C)ccc2C)n1 | 5.4% (inactive) |
| CCSc1nnc(NC(=O)c2ccc(C)cc2)s1 | 2.1% (inactive) |
| Nc1nonc1-n1nnc(C(=O)N/N=C\c2ccncc2)c1CN1CCCCC1 | -0.8% (inactive) |
| Cc1cc(Oc2ccc(Cl)cc2)nc(SCC(=O)c2ccccc2)n1 | 1.9% (inactive) |
| COc1ccccc1N1CCN(C(=O)c2ccc(Cl)c(S(=O)(=O)N3CCCC3)c2)CC1 | -2.9% (inactive) |
| COc1ccc(-c2cc(C(F)(F)F)nc(S(C)(=O)=O)n2)cc1OC | 26.4% (active) |

| Compound | inhibition |
| --- | --- |
| CCC(CC)c1nnc(NC(=O)C2CCN(C(=O)c3ccco3)CC2)s1 | -0.9% (inactive) |
| COc1cccc(C(O)c2nc3ccccc3n2C)c1 (configuration not stated) | -1% (inactive) |
| Cc1cccc(-n2ncc(C#N)c2-n2cccc2)c1 | 1.1% (inactive) |
| COC(=O)c1ccc(NC(=O)CSc2nncn2-c2cccnc2)cc1 | 0.4% (inactive) |
| COC(=O)C1=C(C)NC(=O)CC1c1ccccc1OC (configuration not stated) | -0.1% (inactive) |
| O=C(Nn1cnnc1)c1cc(Cl)ccc1Cl | 1.3% (inactive) |
| CC(C)C(=O)Nc1c2c(nn1-c1ccccc1)CSC2 | -4.2% (inactive) |
| CCCOc1ccc(C2=CSC3=NCCN23)cc1Cl | -2.6% (inactive) |
| NC(=O)c1oc2ccccc2c1NC(=O)Cc1ccccc1 | -3.9% (inactive) |
| COCCNC(=O)C(c1ccc(C)cc1)N(C(=O)CCC(=O)Nc1ccccn1)c1cccc(C)c1 (configuration not stated) | 7% (inactive) |
| CCC(CC)C(=O)Nc1c2c(nn1-c1ccc(C)cc1)CS(=O)(=O)C2 | -3% (inactive) |
| COCCNc1ncnc2c1nc1n2CCCC1 | 2.4% (inactive) |
| Cc1ccc(/C=C2\CCn3c2nc2cc(C(=O)O)ccc2c3=O)c(C)c1 | 1.8% (inactive) |
| CCCCCCCCn1c2c(c(=N)c3c1CCC3)CCCC2 | 47.1% (active) |
| COc1cc2c(cc1OC)CN(C(=O)c1cc(=O)c3ccccc3o1)CC2 | 18.2% (inactive) |
| CCCC1=Nc2cc(C(=O)NCc3ccco3)ccc2Sc2ccccc21 | 62.9% (active) |
| CCOc1ncccc1C(=O)NCCc1ccc(OC)cc1 | 22% (active) |
| COc1ccc(C(=O)NC2CCCc3c2cnn3-c2cccc(C)c2C)c(OC)n1 (configuration not stated) | 8.5% (inactive) |
| C/C(=N\NC(=O)c1ccoc1C)c1ccccc1O | 98.7% (active) |
| CCCOC(=O)c1[nH]c2c(c1C)C(=O)CC(c1cccs1)C2 (configuration not stated) | 81.1% (active) |
| Cc1ccccc1NC(=O)CSc1nc2ccc(Nc3nc(N4CCOCC4)nc(N4CCOCC4)n3)cc2s1 | 3.9% (inactive) |
| Cc1ccc([N+](=O)[O-])cc1S(=O)(=O)N1CCCN(C)CC1 | 3.1% (inactive) |
| O=C(N=C1SC2CS(=O)(=O)CC2N1c1cc(Cl)ccc1Cl)C1CC1 (configuration not stated) | -6.4% (inactive) |
| O=S(=O)(c1ccc(Br)cc1)N1CCC(c2nc3ccccc3[nH]2)CC1 | 43.7% (active) |
| CCCOn1c(-n2nc(C)cc2C)nc2ccccc2c1=O | 54.7% (active) |
| COc1ccc(S(=O)(=O)N2CCC(C(=O)NCc3ccco3)CC2)cc1C | -0.7% (inactive) |

| Compound | inhibition |
| --- | --- |
| Cc1ccccc1-c1nc(C#N)c(NCc2ccco2)o1 | -5.6% (inactive) |
| Cc1nn(CC(=O)N2CCCCC2)c(=O)c2nn(-c3ccccc3)c(C)c12 | -5.3% (inactive) |
| CCOc1ccc(S(=O)(=O)Nc2ccc(OC)nc2)cc1 | 6.1% (inactive) |
| Cc1cc(C(=O)OCC(=O)NCc2ccco2)c(C)n1-c1ccccc1 | 33.2% (active) |
| CC1CCCCN1S(=O)(=O)c1ccc(C(=O)Nc2nnc(-c3cccs3)o2)cc1 (configuration not stated) | 29.2% (active) |
| CC(C)C(=O)NCC(c1cccs1)S(=O)(=O)c1ccc(F)cc1 (configuration not stated) | 7.2% (inactive) |
| O=C(Nc1ccccc1Cl)/C(Cl)=C(\Cl)S(=O)c1ccccc1 (configuration not stated) | 96.8% (active) |
| COc1cccc(/C=N/Nc2ccc(Cl)nn2)c1 | -3.1% (inactive) |
| Cc1ccc(S(=O)(=O)CC(=O)Nc2nnc(C)s2)cc1 | -1.2% (inactive) |
| O=C(c1cc2sccc2n1Cc1ccc(F)cc1)N1CCc2ccccc21 | 1.8% (inactive) |
| CCOc1cc(C(=O)N2CCc3cc(OC)c(OC)cc3C2)ccc1OC(F)F | 90% (active) |
| C/C(=N\NC(=O)Cc1ccc(Cl)cc1)c1ccccn1 | -2.8% (inactive) |
| CCOC(=O)c1c(C)[nH]c(C)c1S(=O)(=O)N(C)CC(=O)Nc1ccccc1C | -0.8% (inactive) |
| CC1CN(C(=S)Nc2ccccc2F)CC(C)O1 (configuration not stated) | 1.8% (inactive) |
| CN(NC(=O)c1ccccc1)c1nc2ccccc2nc1C(F)(F)F | -0.3% (inactive) |
| Cc1cnc(NC(=O)c2ccc(Cl)nc2)s1 | -6.8% (inactive) |
| O=C(Nc1cccnc1Cl)c1cc(-c2ccccc2O)on1 | -3.1% (inactive) |
| COc1cc(/C=C(\C#N)c2nc3ccccc3[nH]2)ccc1O | 2% (inactive) |
| Cc1ccc(Nc2c3c(nc4ccccc24)CCC3)cc1 | 7.5% (inactive) |
| O=C(CSc1nnc2ccc(-c3ccncc3)nn12)N1CCCCC1 | -4.1% (inactive) |
| Clc1cccc(N=C2NN=C(c3ccc4c(c3)OCCO4)CS2)c1 | -1.6% (inactive) |
| Cc1cc(C)n2nc(SCC(N)=O)nc2n1 | 4.6% (inactive) |
| O=C(Nn1cc(C(=O)N2CCN(c3ccccc3F)CC2)c2ccccc2c1=O)c1cnccn1 | 23.7% (active) |
| COc1ccc(-c2cc(C(F)(F)F)nc(SCC(=O)Nc3ccc4c(c3)OCO4)n2)cc1OC | 3% (inactive) |
